According to the supplement of paper PMC12350171:
Counter-ions that a name gives are not always drawn. Values without a mark were called inactive.

Tests used:
Conditions in all cases: 20 µM
[1] = tested on: Salmonella enterica typhimurium; assay: growth AUC normalised to DMSO control (fraction of control); higher = less growth inhibition, active = hit call of the paper
Outline: (§1)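 Pathogens were passaged twice under anaerobic conditions, then inoculated into pre-reduced mGAM plates at a starting OD578 of 0.01, with compound at 20 μM and 1% DMSO, and sealed with breathable membranes. For Haemophilus parainfluenzae, the medium was supplemented with hemin and NAD. OD578 was read every hour for 24 h in three biological replicates. Growth-curve AUC was calculated by the trapezoidal rule up to the exponential-to-stationary transition and normalised to DMSO controls on the same plate.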

[2] = tested on: Shigella flexneri; assay: as above
Outline: as §1

[3] = tested on: Vibrio cholerae; assay: as above
Outline: as §1

[4] = tested on: Yersinia pseudotuberculosis; assay: as above
Outline: as §1

[5] = tested on: P. vulgatus RND KO; assay: growth AUC normalised to DMSO control (median) (fraction of control); higher = less growth inhibition, active = hit call of the paper
Outline: (§2)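 For normalised area under the curve, growth curves were truncated at entry into stationary phase, integrated by the trapezoidal rule and divided against vehicle wells on the same plate. The curves came from strains passaged twice overnight without oxygen and then grown in mGAM in 96-well plates at a starting OD578 of 0.01. Each well held an approved-drug library compound at 20 μM with 1% DMSO, and OD578 was read hourly for 24 h in an anaerobic incubator. Values are medians of three biological replicates.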

[6] = tested on: P. vulgatus WT; assay: as above
Outline: as §2

[7] = tested on: S. enterica typhimurium WT; assay: as above
Outline: as §2

[8] = tested on: S. enterica typhimurium tolC KO; assay: as above
Outline: as §2
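Wherever growth AUC normalised to DMSO control (median) is given: active when median AUC fell below 0.1.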

| Compound | growth AUC normalised to DMSO control [1] | growth AUC normalised to DMSO control [2] | growth AUC normalised to DMSO control [3] | growth AUC normalised to DMSO control [4] | growth AUC normalised to DMSO control [5] | growth AUC normalised to DMSO control [6] | growth AUC normalised to DMSO control [7] | growth AUC normalised to DMSO control [8] |
| --- | --- | --- | --- | --- | --- | --- | --- | --- |
| Oc1ccc(OCc2ccccc2)cc1 [Monobenzone] | 0.975 | 0.941 | 0.982 | 0.974 | 0.981 | 0.992 | 0.996 | 0.977 |
| CN(C)CCC(c1ccc(Cl)cc1)c1ccccn1 (stereo not given) [Chlorpheniramine maleate] | 0.987 | 0.94 | 0.972 | 0.956 | 0.994 | 0.987 | 0.994 | 0.996 |
| CCCOc1ccc(C(=O)OCCN(CC)CC)cc1N [Proparacaine hydrochloride] | 1 | 1.02 | 1.08 | 1 | 1.03 | 1.05 | 1.01 | 1.01 |
| CC1(C)NC(=O)N(c2ccc([N+](=O)[O-])c(C(F)(F)F)c2)C1=O [Nilutamide] | 0.928 | 0.977 | 0.957 | 1 | 0.964 | 0.952 | 0.992 | 0.999 |
| CC(=O)Oc1ccccc1C(=O)O [Acetylsalicylic acid] | 1.04 | 1.04 | 1.09 | 1.02 | 1.01 | 1.01 | 1.01 | 1.01 |
| Cc1cc2c(s1)Nc1ccccc1N=C2N1CCN(C)CC1 [Olanzapine] | 0.997 | 0.996 | 0.997 | 1.01 | 1.03 | 1.03 | 1.02 | 0.994 |
| CCCCNc1ccc(C(=O)OCCN(C)C)cc1 [Tetracaine hydrochloride] | 1.01 | 1.01 | 1.01 | 1 | 1.04 | 1.07 | 0.999 | 0.993 |
| CN1[C@@H]2CC[C@H]1C[C@@H](OC(c1ccccc1)c1ccccc1)C2 [Benztropine mesylate] | 1 | 1.01 | 1 | 1.01 | 0.944 | 0.904 | 0.998 | 0.195 |
| CCCCC1C(=O)N(c2ccccc2)N(c2ccc(O)cc2)C1=O (stereo not given) [Oxyphenbutazone] | 0.996 | 1.04 | 1.03 | 1 | 1.03 | 1.06 | 1.01 | 1.01 |
| Clc1ccc(Cn2c(CN3CCCC3)nc3ccccc32)cc1 [Clemizole hydrochloride] | 0.98 | 0.988 | 0.922 | 0.986 | 0.902 | 0.857 | 0.997 | 0.949 |
| CC[C@@H](CO)NCCN[C@@H](CC)CO [Ethambutol dihydrochloride] | 0.943 | 0.976 | 1 | 1.01 | 1.01 | 0.998 | 1 | 0.989 |
| CC(C)(C)NCC(O)COc1cccc2c1CC(O)C(O)C2 (stereo not given) [Nadolol] | 0.99 | 0.999 | 1 | 1 | 1.02 | 1.01 | 1 | 1 |
| O=C(O)COC(=O)Cc1ccccc1Nc1c(Cl)cccc1Cl [Aceclofenac] | 0.995 | 0.979 | 0.979 | 0.999 | 0.995 | 0.983 | 1.01 | 0.998 |
| CN1CCN(C2=Nc3cc(Cl)ccc3Nc3ccccc32)CC1 [Clozapine] | 1.02 | 1.05 | 0.969 | 1 | 1.01 | 1.02 | 1 | 0.977 |
| C[C@]12CC[C@H]3[C@@H](CCC4=CC(=O)CC[C@@]43C)[C@@H]1CC[C@@H]2C(=O)CO [Deoxycorticosterone] | 1 | 1.03 | 1.03 | 1.03 | 1.07 | 1.07 | 1 | 0.933 |
| O=C(COc1ccc(Cl)cc1)N1CCN(Cc2ccc3c(c2)OCO3)CC1 [Fipexide hydrochloride] | 0.987 | 0.971 | 0.875 | 0.992 | 1 | 0.966 | 0.995 | 0.942 |
| CCCCC(C)(O)C/C=C/[C@H]1[C@H](O)CC(=O)[C@@H]1CCCCCCC(=O)OC (mixture of isomers) [Misoprostol] | 1.02 | 1.01 | 1.02 | 1.01 | 0.996 | 0.992 | 1.01 | 0.991 |
| COc1ccc2cc([C@H](C)C(=O)O)ccc2c1 [(S)-Naproxen] | 0.992 | 1.01 | 0.96 | 0.964 | 1.01 | 1.04 | 0.994 | 0.998 |
| CC(=O)CC(c1ccc([N+](=O)[O-])cc1)c1c(O)c2ccccc2oc1=O (stereo not given) [Acenocoumarol] | 0.985 | 1.01 | 0.938 | 0.991 | 1.07 | 1.06 | 0.999 | 0.999 |
| Nc1nc2c(ncn2COCCO)c(=O)[nH]1 [Acyclovir] | 1.01 | 1.01 | 1.01 | 0.995 | 1.05 | 1.02 | 1 | 1 |
| CC(C)NNC(=O)c1ccncc1 [Iproniazide phosphate] | 1.01 | 1 | 0.997 | 1.02 | 1.02 | 1.03 | 1.02 | 0.992 |
| Cc1ccc(-c2cc(C(F)(F)F)nn2-c2ccc(S(N)(=O)=O)cc2)cc1 [Celecoxib] | 1.01 | 1.02 | 0.851 (active) | 1.03 | 0.728 | 0.771 | 1.01 | 0.852 |
| CC(C(=O)O)c1cccc(Oc2ccccc2)c1 (stereo not given) [Fenoprofen calcium salt dihydrate] | 0.995 | 0.924 | 0.945 | 0.987 | 0.99 | 0.983 | 1 | 0.995 |
| COc1ccc(C2CNC(=O)C2)cc1OC1CCCC1 (stereo not given) [Rolipram] | 0.976 | 0.948 | 0.945 | 0.984 | 1.01 | 1.02 | 1.01 | 0.98 |
| NC(N)=Nc1nc(CSCC/C(N)=N/S(N)(=O)=O)cs1 [Famotidine] | 1 | 0.965 | 0.993 | 0.97 | 1.01 | 1.04 | 1.01 | 0.996 |
| C[C@]12CCC(=O)C=C1C=C[C@@H]1[C@@H]2CC[C@@]2(C)[C@H]1CC[C@@]21CCC(=O)O1 [Canrenone] | 1.01 | 1.06 | 1.03 | 1.01 | 1.07 | 1.1 | 1.01 | 0.939 |
| Clc1ccccc1CN1CCc2sccc2C1 [Ticlopidine hydrochloride] | 0.975 | 0.988 | 0.947 | 1.01 | 0.986 | 0.997 | 0.967 | 0.973 |
| CC(Oc1c(Cl)cccc1Cl)C1=NCCN1 (stereo not given) [Lofexidine] | 1.01 | 1 | 1.01 | 1.01 | 1.02 | 1.03 | 1.02 | 1 |
| CN(C)CCOc1ccc(/C(=C(/CCCl)c2ccccc2)c2ccccc2)cc1 [Toremifene] | 1.01 | 1.05 | 1.05 | 1.06 | 0.973 | 1.01 | 1.02 | 0.983 |
| CC(=O)Oc1cc(C(C)C)c(OCCN(C)C)cc1C [Moxisylyte hydrochoride] | 0.992 | 0.992 | 0.991 | 0.99 | 0.999 | 1 | 1.01 | 1 |
